HIF-2a block – inhibitors of HIF-2a | AID 624352 | 0.72% of 360,000 active | 786-0 RCC cells HIF-2a reporter, luciferase luminescence, overnight | inhibition, % at 18.8 µM;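 active = inhibition of the luminescence signal of 40% or more relative to plate controls, in a single-dose primary screen at 18.75 µM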
TWEAK Fn14 block – TWEAK-Fn14 signaling inhibition; AID 1159606; TWEAK-stimulated Fn14 reporter cells, luciferase luminescence, 8 h; 2% of 360,000 active; inhibition, % at 10 µM; in the data active = inhibition above about 50%
Peg3 promoter – Peg3 promoter activity inhibition; HeLa PEG-Prom luciferase reporter, luminescence, overnight; inhibition, % at 20 µM; 1.7% of 360,000 active; AID 588405;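 active = inhibition of at least 50% at 20 µM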
KKLEB tox – CF airway cell cytotoxicity counter-screen; activity change (cytotoxicity), % at 5 µM; AID 602141; KKLEB CF airway cells viability, ATPlite luminescence, overnight; stronger effect = lower value; cells stimulated with P. aeruginosa culture filtrate; 0.36% of 360,000 active;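 active = corrected activity change at or below -50% at 5 µM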
TROY signal inh – inhibitors of TROY-dependent NF-kB signaling. Q293 LMP1-TROYcd NF-kB luciferase reporter, 4 h. inhibition, % at 10 µM. 0.98% of 360,000 active;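 active = compounds whose plate-normalised and pattern-corrected inhibition of the luciferase reporter signal at the single screening dose is 50% or more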
CF NFkB inh – blocks PAF-induced NF-kB reporter in cystic fibrosis cells; 0.86% of 360,000 active; KKLEB NF-kB-GFP reporter, GFP fluorescence overnight; inhibition, % at 5 µM;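 active = at least 50% inhibition at 5 µM, scaled per plate between neutral and stimulator controls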;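 also: PAF is a Pseudomonas aeruginosa culture filtrate used as stimulus; plate controls were PAF-stimulated DMSO wells for no effect and unstimulated DMSO wells for full effect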
An asterisk follows results filed as active; . = no result shown. Most compounds without a hit are left out; they make up all but 4% or so of the library.

SMILES	HIF-2a block	TWEAK Fn14 block	Peg3 promoter	KKLEB tox	TROY signal inh	CF NFkB inh
Cc1nc(SCC(=O)Nc2nccs2)c(C#N)c(C)c1C	16	76*	5	-32	73*	-12
Cc1onc(-c2ccccc2)c1C(=O)NNC(=S)NC(=O)c1ccc(Br)cc1	6	-14	13	-21	-26	44
COC(=O)c1ccsc1NC(=O)CN1CCN(c2ncccn2)CC1	11	-26	2	1	2	17
CCOC(=O)c1c(NC(=O)CSc2nc3ccccc3o2)sc(C(C)=O)c1C	-71	69*	-93	-6	34	-1
CCC(c1nnc(SCC(=O)Nc2cc(C)on2)o1)N(C)C (configuration not stated)	-2	2	8	8	2	-9
Cc1ccc2nc(N/N=C\c3ccc([N+](=O)[O-])o3)nc(-c3ccccc3)c2c1	-44	67*	3	14	-5	-27
CCc1cccc(CC)c1NC(=O)COC(=O)c1cccc(S(=O)(=O)N2CCc3ccccc3C2)c1	7	-1	-2	3	-4	-1
CCCOc1ccc(S(=O)(=O)NCc2ccc(OC)cc2)cc1	14	-2	10	5	41	-5
CCOc1ccc(-n2c(SCC(=O)Nc3ccc(Br)cc3)nc3n[nH]c(C)c3c2=N)cc1	11	-23	33	-32	10	17
Cn1c(=O)oc2cc(S(=O)(=O)NC3CCCCCCC3)ccc21	9	-14	5	4	-25	-20
O=C(NCCN1CCN(c2ccccc2F)CC1)c1ccc2nc3ccccc3c(=O)n2c1	-24	67*	23	-22	21	12
O=C(Nc1ccc(CN2CCOCC2)cc1)c1ccc(-c2ccc(Br)cc2)o1	-28	28	7	-10	53*	6
CCNS(=O)(=O)c1ccc(NC(=O)Cn2nc(C(F)(F)F)cc2C)cc1	5	87*	8	14	.	3
COC(CN(C)C(C(=O)NC1CCCCC1)c1ccccc1)OC (configuration not stated)	8	81*	5	6	-11	-9
COc1ccc(-c2csc(NC(=O)C3CC(=O)N(Cc4ccccc4)C3)n2)cc1OC (configuration not stated)	4	89*	31	-1	9	3
OCCN(CCO)c1ccc(C(c2ccccc2Cl)c2ccc(N(CCO)CCO)cc2Cl)c(Cl)c1	25	22	59*	10	44	9
CC(C)C(NC(=O)c1ccccc1Cl)C(=O)OCc1nc2scc(-c3ccccc3Cl)c2c(=O)[nH]1 (configuration not stated)	16	9	0	1	19	-7
CCOC(=O)C1CCCN(c2ncnc3c2cnn3-c2ccc(Cl)cc2)C1 (configuration not stated)	-17	63*	-45	2	43	1
Cc1cc(NC(=O)COC(=O)C2COc3ccccc3O2)no1 (configuration not stated)	11	14	64*	-4	2	-5
COc1ccc(N(C(=O)CNC(=O)c2ccco2)C(C(=O)NC2CCCC2)c2ccncc2)cc1 (configuration not stated)	14	0	15	-6	-15	14
CCc1c(C(=O)NNC(=S)NCCc2ccccc2)csc1C	-119	-19	-61	-6	-41	5
CN(C(=O)COC(=O)C1CCN(S(=O)(=O)c2cccs2)CC1)c1ccccc1	9	-30	3	4	1	3
Cn1c(=O)cc(SCC(=O)Nc2cccnc2)c2ccccc21	-45	-4	-25	-4	8	-6
CCCCCCCCC1=NCCc2c1[nH]c1ccccc21	9	-10	91*	-4	-8	-4
O=C1c2ccc3c4c(ccc(c24)C(=O)N1c1cccc(O)c1)C(=O)N(c1cccc(O)c1)C3=O	13	-11	22	-11	-3	51*
Fc1ccc(CNc2ncccn2)cc1	6	15	0	8	-2	-12
Cc1cc(C)c(NC(=O)c2cccc3c2C(=O)N(C2CCCCC2)C3)c(C)c1	15	-17	56*	1	29	6
COc1ccccc1N1CCN(C(=S)Nc2cccc(C)c2)CC1	11	63*	-5	6	61*	12
